Screening data from PubChem.
Insulin prom inh: TRM-6 insulin promoter activity inhibition | inhibition, % at 2 µM | AID 1273 | TRM-6 cells (human fetal islet line), insulin promoter-eGFP reporter, imaging; reporter expression induced with tamoxifen | 130,000 tested, 0.9% active;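 active = inhibition above the mean plus 3 SD, with well images judged a real hit on visual review, cut at about 60% in these data, passing the limit was not always enough; inconclusive = inhibition over the cutoff but images rejected on review; inactive = inhibition not above the cutoff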
p97 inhibitor: human p97 ATPase inhibition; recombinant p97 ATPase, Kinase-Glo ATP luminescence, 3 h; inhibition, % at 8 µM; 220,000 tested, 0.42% active; AID 1481; in the data active = inhibition above about 15%;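 note: 0% = DMSO vehicle and 100% = wells lacking enzyme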
PTEN del growth: growth suppressors of cells with PTEN tumor suppressor deletion; HCT116 PTEN-null viability, CellTiter-Glo, 60 h; active compounds read low; viability, % at 10 µM; 140,000 tested, 1.2% active; AID 827;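 active = viability at or below a set limit, 4 SD under the median of all tested compounds, cut at about 3.7% in these data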;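 note: PTEN knockout HCT116 line with beta catenin targeted HCT116 as companion control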
ROMK mod: modulators of human ROMK potassium channel | B-score at 10 µM | 130,000 tested, 2% active | P48048 | Tet-inducible ROMK, thallium flux fluorescence; actives lie on both sides;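 active = signal ratio slope over the read window, or its plate-corrected B-score, at least 3 SD from the plate mean, either direction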;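 note: B-score of the F/F0 ratio slope over 7 to 12 s after thallium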
HCT116 bCat-KO: beta-catenin-lacking colon tumor cell growth suppression | HCT116 beta-catenin knockout viability, CellTiter-Glo, 60 h; active compounds read low | 140,000 tested, 1.5% active | AID 818 | viability, % at 10 µM;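 active = viability at or under a set limit, the compound median less 4 SD, cut at about 6% in these data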;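 note: 0% = Hyamine 1622 control at 20 µM and 100% = untreated cell control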
L major viab: inhibitors of Leishmania major promastigote growth. Leishmania major promastigotes, resazurin fluorescence viability. inhibition, % at 10 µM. 200,000 tested, 9% active. AID 1063; in the data active = inhibition above about 50%;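 note: promastigotes grown with compound for 44 hours at 28 °C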
ROMK retest: confirmation of human ROMK potassium channel modulators; shares compounds with ROMK mod; ROMK thallium flux, fluorescence ratio; active compounds read low; normalized thallium flux (F/F0 slope) at 10 µM; 3,000 tested, 54% active;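 active = Flux at 10 µM at least 3 SD below or above vehicle control mean in one or both replicates; inconclusive = no clear call, values can overlap the other calls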
The depositor's hits bear a star; ? = inconclusive; . = no result given. Hits are enriched below; roughly 10% of the tested compounds scored in any of these assays.

SMILES	Insulin prom inh	p97 inhibitor	PTEN del growth	ROMK mod	HCT116 bCat-KO	L major viab	ROMK retest
Cc1ccc(-c2nc3ccccc3s2)cc1NC(=S)NC(=O)/C=C/c1ccco1	9	6	7	.	7	-2	.
OCCCc1nc2ccccc2n1CCOc1ccccc1	.	2	101	-2.9*	101	1	0.067*
Cc1nn(Cc2ccccc2)c2c1C(c1ccc(Cl)cc1)C(C#N)=C(N)O2 (centres undefined)	44	-5	100	-2.9*	96	85*	0.059*
O=C(NCc1ccc(Cl)cc1)C(=O)c1c[nH]c2ccccc12	-26	-2	.	0.77	.	-8	.
COc1ccc(-c2nc(CN(C)C(C)c3ccon3)c(C)o2)c(C)c1C (centres undefined)	.	1	.	-0.21	.	6	.
COc1ccc(S(=O)(=O)N2CCCCC2)cc1C(C)C	18	-7	78	.	72	30	0.053*
COC(Cc1n[nH]c(=S)n1-c1ccccc1)OC	-21	2	90	.	97	-4	0.073
O=C(CCc1ccccc1)N1CCN(c2ccc([N+](=O)[O-])cc2)CC1	.	5	.	-3.6*	.	1	0.063*
c1ccc2c(c1)[nH]c1c(N3CCC4(CC3)OCCO4)ncnc12	0	-3	53	-2.1	52	25	.
S=C(Nc1ccccc1)N1CCN(C(=S)Nc2ccccc2)CC1	.	-1	.	-13*	.	-2	0.087
CCN(c1ccccc1)S(=O)(=O)c1ccc(N)c(OC)c1	-46	-3	27	3.5*	24	1	0.081
N=c1oc2ccc3ccccc3c2cc1-c1nc(-c2ccccc2)cs1	-35	-3	88	.	85	-4	0.048*
O=C(CNC(=O)COc1ccccc1)NCc1ccccc1F	.	6	93	.	103	-7	.
CCC(C(=O)c1ccccc1)P(=O)(NN)c1ccccc1 (centres undefined)	.	2	.	.	.	.	.
CCOC(=O)CCC(NC(=O)CCCCCCCC(=O)NC(CCC(=O)OCC)C(=O)OCC)C(=O)OCC (centres undefined)	-10	-4	95	-0.62	90	14	.
O=C(NCCCO)c1ccc2nc(-c3ccco3)c(-c3ccco3)nc2c1	.	8	.	-0.35	.	-4	.
COc1ccc(OCC(=O)NNC(=O)c2cccc(O)c2)cc1	.	5	.	-0.15	.	-6	.
CN(C(=O)CSc1nnc(-c2ccncc2)n1C)C1CCS(=O)(=O)C1 (centres undefined)	9	3	95	3.1*	94	-6	0.076
O=[N+]([O-])c1ccc(Sc2n[nH]c(-c3ccc(Cl)cc3Cl)n2)nc1	14	-4	92	.	85	-5	0.06*
CSc1nc2[nH]c3c(c2c2nnnn12)CCCC3	-6	3	82	.	98	46	0.072
CCc1cccc(CC)c1NC(=S)Nc1ccccc1	.	1	.	0.58	.	12	.
CC(O)CNc1nc2ccccc2n1CC(=O)NC12CC3CC(CC(C3)C1)C2 (centres undefined)	-29	2	.	-2.7*	.	39	0.066*
O=C(O)CSc1nnc2c(n1)[nH]c1ccccc12	36	3	.	0.0031	.	-9	.
O=C1c2ccccc2NC(c2ccc(-c3cccc([N+](=O)[O-])c3)o2)N1O (centres undefined)	38	2	10	-3.6*	12	82*	0.061*
CCCC1=C(C(=O)OCC)C(c2cccs2)C(C#N)=C(N)O1 (centres undefined)	-29	4	105	2.3*	100	4	0.08
SMILES	Insulin prom inh	p97 inhibitor	PTEN del growth	ROMK mod	HCT116 bCat-KO	L major viab	ROMK retest
O=C(Nc1ccc2ccccc2c1)N1CCN(c2ncccc2C(F)(F)F)CC1	.	-5	93	-3.9*	100	4	0.062*
COc1ccccc1CN1CCNC(=O)C1CC(=O)NCc1cn(C)nc1C (centres undefined)	-73	2	.	.	.	0	.
CCN(CC)C(=O)c1ccc2nc3ccccc3nc2c1	-43	-2	29	-0.26	42	-4	.
CCOc1ccccc1Nc1nc2ccccc2n2cnnc12	46	4	81	0.56	76	-6	.
Cc1cc(/C=N/n2cnnc2)c(C)n1-c1ccc(Cl)cc1Cl	-462	-1	80	3.2*	80	41	?
Cn1nc(C(F)(F)F)cc1C(=O)Nc1ccc(Cl)cc1	.	-3	.	.	.	.	0.082
COc1ccc(Cn2c(/C=C/c3ccccc3)nc3ccccc32)cc1	.	-9	53	.	63	37	.
CCn1cc(CN2CCc3c([nH]c4ccccc34)C2c2cccc(OC)c2OC)c(C)n1 (centres undefined)	42	2	.	-0.044	.	27	.
CCCCCc1ccc(CC(=O)Nn2c(C)nc3ccccc3c2=O)cc1	.	-1	85	0.57	85	-3	.
CCNc1nc(NC(C)(C)C)nc(SCC(N)=O)n1	5	-1	.	0.23	.	6	.
CCOP(=O)(OCC)c1nc(-c2ccccc2)oc1NCc1ccccc1	-17	-3	95	0.099	96	2	.
COc1ccc(OCC(=O)N2c3ccccc3CCc3ccccc32)cc1	-7	4	72	.	94	41	.
O=C(CCc1nnc(CCc2c[nH]c3ccccc23)o1)NC1CCC1	.	6	.	.	.	.	.
CC(=O)Nc1ccc(S(=O)(=O)c2c(N)n(CCN3CCOCC3)c3nc4ccccc4nc23)cc1	3	4	80	.	80	-5	.
Cc1ccccc1N1C(=O)CSC1=C(C#N)C#N	-24	3	.	0.23	.	-4	.
CCC(C)N1C(=O)CCC1C(=O)O (centres undefined)	0	4	72	-8.2*	72	0	0.08
O=C1CCC/C(=N\NC(=O)c2ccc(COc3ccccc3-c3ccccc3)cc2)C1	22	-1	.	-5.5*	.	18	0.078
COC(=O)Nc1nc2ccc(-c3n[nH]c(=O)c4ccccc34)cc2[nH]1	-56	3	72	2.8*	68	8	?
COc1ccc(Oc2ccc(S(=O)(=O)N3CCCCC3)cc2S(=O)(=O)N2CCCCC2)cc1	.	5	.	-5.7*	.	.	0.047*
N#CC(C#N)=Cc1cccn1-c1ccc(S(N)(=O)=O)cc1	.	-4	.	0.48	.	0	.
CN1CCN(/N=C/c2ccc(-c3ccc([N+](=O)[O-])cc3Cl)o2)CC1	-316	0	.	-3.8*	.	19	0.045*
COc1ccc(OC)c(NC(=O)CSc2ncnc3c2cnn3-c2ccccc2Cl)c1	-210	5	34	-3.2*	23	25	0.06*
Cc1ccc(C)c(N2CCN(S(=O)(=O)c3ccc4[nH]c(=O)c(=O)[nH]c4c3)CC2)c1	.	10	101	3.9*	109	-10	?
COc1cccc(C(=O)O/N=C(\C)c2cnccn2)c1	.	4	.	-3.6*	.	-6	0.064*
COC(=O)c1sccc1NC(=S)Nc1cc(C)ccc1OC	.	5	.	-0.44	.	0	.
